Bioassay records: PubChem, several laboratories
hDAT+cocaine = modulates human dopamine transporter uptake under cocaine. 1.3% of 110,000 active. B-score at 10 µM. LLC-PK1 hDAT cells, [14C]-dopamine uptake with cocaine IC80; actives deviate in either direction;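 active means Z score or B-score, a plate-position-corrected score, falls beyond the plate's 99.7% confidence bounds, in either direction; inactive means both scores lie inside the 99.7% bounds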
D1 mod = allosteric modulators of human D1 dopamine receptor; P21728; HEK293 D1, CRE-luciferase, dopamine EC30 potentiation; actives deviate in either direction; B-score at 10 µM; 5.9% of 58,000 active; AID 641;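 active means luminescence count or its row- and column-corrected plate score outside the 99.7% band of the plate's sample wells, on either side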
Target sequence (P21728 whole entry, looked up): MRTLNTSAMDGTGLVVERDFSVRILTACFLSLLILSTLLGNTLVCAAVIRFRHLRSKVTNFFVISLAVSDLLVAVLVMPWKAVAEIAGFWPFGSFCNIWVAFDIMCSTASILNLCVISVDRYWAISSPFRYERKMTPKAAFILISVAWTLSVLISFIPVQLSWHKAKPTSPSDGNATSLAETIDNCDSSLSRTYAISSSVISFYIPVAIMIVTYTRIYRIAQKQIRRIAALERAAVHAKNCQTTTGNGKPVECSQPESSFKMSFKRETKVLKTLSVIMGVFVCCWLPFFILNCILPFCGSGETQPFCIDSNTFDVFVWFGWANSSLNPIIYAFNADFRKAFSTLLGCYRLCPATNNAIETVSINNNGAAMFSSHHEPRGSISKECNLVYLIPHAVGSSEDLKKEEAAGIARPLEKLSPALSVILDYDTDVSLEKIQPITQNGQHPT
CYP2C9 inhib = blocks human cytochrome P450 2C9; P11712; CYP2C9 Supersomes, luciferin-H conversion, luminescence; inhibition, % at 5 µM; 20% of 96,000 active;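 active means blocking of liver enzyme CYP2C9 beyond about 50% at 5 µM, limit read from the data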
CYP2C19 inhib = human CYP2C19 inhibition; inhibition, % at 5 µM; CYP2C19 Supersomes, luciferin-H EGE luminescence, 30 min; 21% of 96,000 active;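 active means CYP2C19 inhibition above a set limit at 5 µM in the primary screen, cut at about 50% in these data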
CYP2C9 activ = activators of human CYP2C9; recombinant CYP2C9, luciferin-H conversion, luminescence; hits give high values; factor 1 = untreated enzyme, 0 = blocked; activation factor at 5 µM; 1.4% of 96,000 active; AID 1024;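 active means activation factor of 2 or more for CYP2C9 at a 5 µM dose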
CYP2C19 act = activators of human cytochrome P450 2C19. P33261. recombinant CYP2C19, luciferin-H EGE luminescence; hits give high values; 0 = fully inhibited enzyme, 1 = untreated enzyme. activation factor at 5 µM. 96,000 tested, under 10 active. AID 1025;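 active means activation factor of at least 2 at 5 µM in the primary screen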
Numbers stand for hits; . = inactive; / = no result shown. In the library only some 28% were active in any assay of this set; here they are far more common.

SMILES	hDAT+cocaine	D1 mod	CYP2C9 inhib	CYP2C19 inhib	CYP2C9 activ	CYP2C19 act
O=C(c1sc2ccccc2c1Cl)N(Cc1ccccc1)C1CCS(=O)(=O)C1 (stereo not drawn)	.	/	68	52	.	.
O=C1CC(C(=O)O)c2ccccc2N1 (stereo not drawn)	.	/	.	.	.	.
COc1cc(C)c(CNC2CCCCC2)cc1C	.	/	.	.	.	.
CC(C)Oc1ccc(C(=O)N/N=C/c2ccc(-c3ccc(S(=O)(=O)Nc4ncccn4)cc3)o2)cc1	.	/	83.8	.	.	.
Cc1csc(NC(=O)Cn2cnnn2)n1	.	.	.	.	.	.
O=C(CN1CCN(c2ccc(Cl)cc2)CC1)Nc1ccc(F)cc1	.	.	.	.	.	.
COCCN(Cc1cc2ccccc2[nH]c1=O)C(=O)c1ccccc1OC	.	.	.	.	.	.
O=S(=O)(c1ccccc1)c1cnn(-c2ccccc2)c1-c1ccc(Cl)cc1	.	/	.	55	.	.
CCN(CC)S(=O)(=O)c1ccc(C)c(NC(=O)COC(=O)c2ccc(C)c(S(=O)(=O)N3CCOCC3)c2)c1	.	/	95.7	91.5	.	.
O=C(CN1CCN(c2ccccn2)CC1)N1c2ccccc2CCc2ccccc21	.	.	/	/	/	/
CCCCNC(=O)c1ccc2c(c1)N(CC)C(=O)CS2	.	.	.	.	.	.
C=CCn1c(N)c(C(=O)NCCC2=CCCCC2)sc1=S	.	.	.	.	.	.
O=C(CCSc1ccc(Cl)cc1)N1CCN(c2ncccn2)CC1	.	.	65	.	.	.
Cc1ccc(CN2CCN(Cc3ccccc3C(F)(F)F)CC2)cc1	.	/	.	64	.	.
COc1ccc(CN(C(=O)c2oc3ccccc3c2C)C2CCS(=O)(=O)C2)cc1 (stereo not drawn)	.	.	.	.	.	.
O=C(CSc1ncn[nH]1)NC1CC2CCC1C2 (stereo not drawn)	.	/	.	53	.	.
COc1ccc(-n2c(SCC(=O)NC3CCCCC3)nc3ccsc3c2=O)cc1	.	/	.	.	.	.
CCc1ccc(C(=O)Nc2nnn(CC)n2)cc1	.	-4.5	50	.	.	.
Cc1ccn2c(-c3csc(NCc4ccccc4)n3)c(C)nc2c1	2.9	/	/	/	/	/
COc1ccc(CCN(C(=O)c2ccc(F)cc2)C2=CC3CCC(C2)N3C)cc1OC (stereo not drawn)	.	.	.	.	.	.
Cc1c(C(=O)N2CCC(C)CC2)oc2ccc(S(=O)(=O)N3CCC4(CC3)OCCO4)cc12	.	/	.	.	.	.
COC1(OC)N=C(N)C2(C#N)C(c3ccc(F)cc3)C12C#N (stereo not drawn)	.	.	.	52	.	.
O=C(CSc1ccccn1)N1CCN(c2cccc(Cl)c2)CC1	.	/	.	72	.	.
CCN(CC)C(=O)C1CCCN(C(=O)Nc2ccc3nsnc3c2)C1 (stereo not drawn)	.	.	.	59	.	.
COc1cc(OC)nc(NC(=O)NS(=O)(=O)c2ccc(OC(F)(F)F)cc2)n1	.	.	.	.	.	.
SMILES	hDAT+cocaine	D1 mod	CYP2C9 inhib	CYP2C19 inhib	CYP2C9 activ	CYP2C19 act
CN(C)c1ccc(-c2nc3ccccc3n2C)cc1	.	-5.12	.	56.0	.	.
CCN1C(=O)CSc2ccc(C(=O)NCc3ccc(OC)cc3)cc21	.	/	86.1	79.8	.	.
Cc1cccc(C)c1NC(=O)C(c1ccccc1)N1CCC1=O (stereo not drawn)	.	/	.	.	.	.
Cc1ccc(S(=O)(=O)N2CCN(C(=O)N(C)C)CC2)cc1C	.	.	.	55.6	.	.
COC(=O)c1ccc(C)c(NS(=O)(=O)c2ccc3c(c2)OCCO3)c1	.	.	62.3	91.3	.	.
CC1CC(=O)NN=C1c1ccc(NCCO)c([N+](=O)[O-])c1 (stereo not drawn)	-2.61	/	.	.	.	.
CSc1ccccc1-n1nnnc1SCC(=O)NCc1cccs1	.	.	/	/	/	/
COc1ccccc1CNC(=O)COC(=O)c1n[nH]c2ccccc12	.	/	.	97.4	2.3	.
Cc1cc(OCC(F)(F)C(F)(F)C(F)(F)C(F)(F)C(F)(F)C(F)F)nc(N)n1	.	/	57	64	.	.
O=C(COC(=O)c1ccccc1NC(=O)c1ccccc1)c1ccc([N+](=O)[O-])cc1	.	/	70	63	.	.
COc1ccc(OC)c(-c2nc(C(N)=O)c3[nH]c(=O)n(-c4ccc(F)cc4)c3n2)c1	.	.	53.8	.	.	.
O=c1cc(-c2ccco2)oc2c1ccc1ccccc12	.	/	.	.	.	.
Nc1nc(N)c2sc3nc4c(cc3c2n1)CCC4	.	.	.	.	.	.
Cn1cc(Cl)c(C(=O)OCC(=O)Nc2ccccc2)n1	.	/	.	83	.	.
Cc1cc(C)c(C(=O)CSC2=NC(N)=C(C#N)C3(CCCCC3)C2C(N)=O)cc1C (stereo not drawn)	.	/	.	.	.	.
CCOc1ncccc1C(=O)OCc1cc(=O)n2c(n1)sc1ccccc12	/	.	/	/	/	/
Cc1nc(-c2ccccc2)sc1-c1nc(-c2cccnc2)ncc1S(=O)(=O)c1ccccc1	.	/	77	.	.	.
O=C1c2ccsc2SCCN1Cc1ccc(Cl)cc1Cl	.	/	.	53.2	.	.
O=C(Nc1nnc(COc2ccccc2)s1)c1ccco1	.	.	.	.	.	.
N[C@@H](Cc1ccc(O)cc1)c1nnc([C@H](CO)NC(=O)C2CCNCC2)o1	.	/	/	/	/	/
O=C(CSc1nc2cc(S(=O)(=O)N3CCOCC3)ccc2o1)NC1CCCc2ccccc21 (stereo not drawn)	.	.	60	74	.	.
CCOCCCn1c(=O)c(NC(=O)c2ccc(OCC)cc2)c2n(c1=S)CCCCC2	.	/	.	.	.	.
COc1ccccc1CNc1ccc(N2CCOCC2)c(C(=O)O)c1	.	.	.	.	.	.
Cc1ccc(S(=O)(=O)n2cnc3cc([N+](=O)[O-])ccc32)c(C)c1C	.	/	.	.	.	.
Cc1noc(C)c1C(=O)OCC(=O)NCCc1ccc(Cl)cc1	.	.	.	.	.	.
SMILES	hDAT+cocaine	D1 mod	CYP2C9 inhib	CYP2C19 inhib	CYP2C9 activ	CYP2C19 act
O=C(CSc1ccccc1)N1CCN(c2ccccc2)CC1	.	.	/	/	/	/
COc1ccc(CCCc2nnc(SCC(=O)N/N=C\c3ccc(O)c(OC)c3)o2)cc1C	.	/	.	.	.	.
CCNc1sc(C(=O)c2cccs2)c(N)c1-c1nc2ccccc2s1	.	.	89.5	52.9	.	.
CCC1CCCCN1C(=O)CSc1nnc(-c2ccco2)o1 (stereo not drawn)	.	.	/	/	/	/
Nc1nc(CSc2ncn(-c3ccccc3)n2)cs1	.	.	.	82	.	.
COc1ccc(-n2c(SCC(=O)N3CCOCC3)nc(O)c(Cc3ccccc3)c2=O)cc1	.	/	.	.	.	.
c1ccc2cc(-c3cc4ccccn4c3)ccc2c1	.	/	.	.	.	.
CCCCn1c(SCC(=O)Nc2cc(NC(=O)c3ccco3)ccc2C)nc2ccccc2c1=O	.	.	75	72	.	.
O=C(Nc1ccc2c(c1)OCO2)N1CCN(C(=O)C2CCCO2)CC1 (stereo not drawn)	.	.	/	/	/	/
